Results as given in PubChem BioAssay (NCI).
About 83,000 compounds went through this panel and 20% of them were active in at least one assay; those are over-represented in the sample as a whole.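 48-hour exposure, single concentration, 96-well plates; percent growth endpoint where 0 means no net growth. Active: below 10.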 Unmarked numbers belong to inactive results. Active and inactive are the calls of the source.

test system: CCRF-CEM leukemia; assay: NCI-60 one-dose screen, 48 h (100 = growth as untreated, 0 = no growth, -100 = all killed); conditions: 10 µM unless noted
Procedure: Growth inhibition of the CCRF-CEM human tumor cell line is measured as a screen for anti-cancer activity. Cells are grown in 96 well plates and exposed to the test compound for 48 hours. Compounds are tested at a single concentration, which is 10^-5 M for most compounds. The reported endpoint is percent growth (GI% or GIPRCNT), where numbers from 0 - 100% represent growth inhibition, and numbers from -100% - 0 represent cell death. For example, a value of 40 represents 60% growth inhibition. A value of 0 means no net growth occurred over the course of the experiment. A value of -40 indicates 40% of cells at the beginning of the experiment died by the end of the experiment. A value of -100 means all cells are dead at the end of the experiment.
NCI-60 Human Tumor Cell Lines Screen was performed using the standard one-dose NCI protocol, which is described in more detail at https://dtp.cancer.gov/discovery_development/nci-60/default.htm.
Compounds with GIPRCNT values below 10 were considered active. Activity score was based on GIPRCNT using the following formula: […]
Score is 0 for GIPRCNT values of 100 or above, 50 for GIPRCNT values of 0, and 100 for GIPRCNT values of -100.

Q: For `CC(N)C(Cc1ccccc1)c1ccc(Cl)cc1` (stereo not given), which growth is on record?
A: 91.2%

Q: Which growth does the source give for `O=C(Cc1ccc(/C=C/C(=O)c2ncc[nH]2)cc1)Nc1ccc(S(F)(F)(F)(F)F)cc1` here?
A: 41.9%

Q: With `O=C1NC(=O)/C(=C/c2ccc3nccc(-c4ccncc4)c3c2)S1` as the molecule, how does the growth read?
A: 0.0384% (active)

Q: Which growth does the source give for `Cc1csc(-c2nnc(Nc3ccc(Oc4ncccc4-c4ccnc(N)n4)cc3)c3ccccc23)c1` here?
A: 25.1%

Q: Which growth does the source give for `COc1cc2ncnc(Nc3cccc(Cl)c3F)c2cc1OC(=O)N1CCN(C)C[C@H]1C` here?
A: 74.7%

Q: Which growth does the source give for `CCCc1cc2cc(-n3nc(C)c4c3CC(C)(C)CC4=O)cc(NC3CCC(O)CC3)c2c(=O)[nH]1` (stereo not given) here?
A: 20.3%

Q: `COc1ccc(OC)c(NC2=C(SCCc3ccccc3)C(=O)c3ccccc3C2=O)c1` was tested. Which growth did it give?
A: 122%

Q: With `O=C(Cn1cncn1)Nc1ccc(-c2nc3ccccc3s2)cc1` as the molecule, how does the growth read?
A: 105%

Q: How did the growth turn out when `O=C(Nc1cccc([N+](=O)[O-])c1)c1ccc(Cl)c(Cl)c1` was run?
A: 82.7%

Q: How did the growth turn out when `CCNC(=O)Nc1nc2ccc(Oc3ccnc(C(=O)NC)c3)cc2s1` was run?
A: 62.8%

Q: Which growth does the source give for `CC(C)(O)CC(=O)NCCn1ccc2ncnc(Nc3ccc(Oc4cccc(C(F)(F)F)c4)c(Cl)c3)c21` here?
A: 7.97% (active)

Q: `COc1ccc2c(c1OC)C(=O)O[C@@H]2[C@H]1c2c(c(C#CC#Cc3ccc(F)c(F)c3)c3c(c2OC)OCO3)CCN1C` was tested. Which growth did it give?
A: 101%

Q: Which growth does the source give for `COc1ccc2nc3cc(Cl)ccc3c(Nc3ccc(N(C)C)cc3)c2c1` here?
A: 57.5%

Q: `Cc1cc2c(-c3nc4ccccn4c3Nc3cccc4ccccc34)c(O)c(O)cc2c(O)c1-c1c(C)cc2c(-c3nc4ccccn4c3Nc3cccc4ccccc34)c(O)c(O)cc2c1O` was tested. Which growth did it give?
A: 27.3%

Q: How did the growth turn out when `Cc1cc(Oc2ccccc2)ccc1Nc1ncnc2ccc(-c3cnc(Cl)c(NS(C)(=O)=O)c3)cc12` was run?
A: 21.2%

Q: How did the growth turn out when `CC(C)CC(=O)Nc1n[nH]c2c1CN(C(=O)C1CCN(C)CC1)C2(C)C` was run?
A: 7.27% (active)

Q: With `CC(C)C1CCC(C)C(C2(C#N)C(N)=NC(N)=C2C#N)C1=O` (stereo not given) as the molecule, how does the growth read?
A: 103%

Q: With `COC(=O)Nc1nc2ccc(C(=O)c3ccc(N(C)C4COC4)cc3)cc2[nH]1` as the molecule, how does the growth read?
A: 15.9%

Q: `Cn1nccc1Nc1nccc(-c2ccn([C@H](CO)c3ccc(Cl)c(F)c3)c(=O)c2)n1` was tested. Which growth did it give?
A: 99.8%

Q: For `CCCCCCCCCNCCCCCCCCC`, which growth is on record?
A: 23.7%

Q: With `C/C(=C(/c1ccc(Cl)cc1)c1ccc(OCCN2CCCCC2)cc1)c1ccccc1` as the molecule, how does the growth read?
A: 60.6%

Q: With `COc1cccc(Nc2ncnn3ccc(CN4CC[C@@H](N)[C@H](O)C4)c23)c1` as the molecule, how does the growth read?
A: 66.2%

Q: For `OCCNC(=S)Nc1ccc(-c2nc(N3C[C@H]4CC[C@@H](C3)O4)c3cccn3n2)cc1`, which growth is on record?
A: 18.9%

Q: Which growth does the source give for `Cc1ccc(-n2nc(C(C)(C)C)cc2NC(=O)NCc2cc(F)ccc2Oc2ccc3c(cnn3CCO)c2)cc1` here?
A: 20%

Q: How did the growth turn out when `COC(=O)C1=C(C(=O)OC)C23C=C(C)C1C2=C(C)C1(CC1)[C@@](C)(O)C3=O` (stereo not given in full) was run?
A: 66.5%

Q: Which growth does the source give for `COc1cc2ncnc(Nc3ccc(F)c(Cl)c3)c2cc1NC(=O)/C=C/CN1CCCCC1` here?
A: 6.37% (active)

Q: Which growth does the source give for `CCc1nc2cc(/C=C/C(=O)NO)c(F)cc2c(=O)n1CCc1ccccc1` here?
A: 2.77% (active)

Q: With `CCc1nc2cc(/C=C/C(=O)NO)ccc2c(=O)n1CCc1ccc(F)cc1` as the molecule, how does the growth read?
A: 2.06% (active)

Q: How did the growth turn out when `Cc1ccc(NC(=O)c2ccc(CN3CCN(C)CC3)cc2)cc1Nc1nc(-c2cccnc2)cs1` was run?
A: 11.8%

Q: For `CO[C@H]1C[C@@H]2CC[C@@H](C)[C@@](O)(O2)C(=O)C(=O)N2CCCC[C@H]2C(=O)O[C@H]([C@H](C)C[C@@H]2CC[C@@H](OP(C)(C)=O)[C@H](OC)C2)CC(=O)[C@H](C)/C=C(\C)[C@@H](O)[C@@H](OC)C(=O)[C@H](C)C[C@H](C)\C=C/C=C/C=C/1C`, which growth is on record?
A: 37.2%

Q: How did the growth turn out when `CC(C)(C)C(=O)OCOP(=O)(OCOC(=O)C(C)(C)C)C1CCCN(OC(=O)c2ccccc2)C1=O` (stereo not given) was run?
A: 4.03% (active)

Q: For `CC(=O)CC1CCCC1c1ccc2ccccc2c1` (stereo not given), which growth is on record?
A: 97.6%

Q: `O=C(NCCO)Nc1ccc(-c2nc(N3CCOCC3)c3cccn3n2)cc1` was tested. Which growth did it give?
A: 27.4%

Q: How did the growth turn out when `CCN1CCN(CCCN(C[C@H]2Cc3ccccc3CN2)[C@H]2CCCc3cccnc32)CC1` was run?
A: 79.6%

Q: With `COc1cc2c(cc1O)c(=O)n(CCN(C)C)c1c3cc4c(cc3ncc21)OCO4` as the molecule, how does the growth read?
A: -11.3% (active)

Q: How did the growth turn out when `O=C1CCC(=O)CC1` was run?
A: 98.1%

Q: With `CC(=O)NCC(=O)N1[C@@H]2CC[C@H]1c1ccc(Nc3ncc(C(F)(F)F)c(NC4CCC4)n3)cc12` as the molecule, how does the growth read?
A: 40.2% [2.5 µM]

Q: For `C=CCN1C(=O)c2cccc3c(-c4ccc5c(c4)ncn5C4CCCCC4)ccc(c23)C1=O`, which growth is on record?
A: 33%

Q: Which growth does the source give for `CCS(=O)(=O)N1CCN(c2ccc(Nc3ncc(C(N)=O)c(NC4CC4)n3)cc2)CC1` here?
A: 27.6%

Q: For `COC(=O)[C@]12CC[C@@H](C)[C@H](C)[C@@H]1C1=CC[C@@H]3[C@@]4(C)C(c5cnco5)=C[C@@](C)(CO)C4=CC[C@@]3(C)[C@]1(C)CC2`, which growth is on record?
A: 35.5%
